# CHOP inh: inhibitors of CHOP induction in ER stress response; CHO-K1 CHOP-promoter luciferase, tunicamycin-induced, 15-18 h; inhibition, % at 10 µM; hit rate 3.8% among 220,000;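 active means compounds that reduced the stress-induced luciferase reporter signal by more than about 70% of percent inhibition, limit read from the data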
# Lmaj promast: inhibitors of Leishmania major promastigote growth; Leishmania major promastigotes, resazurin fluorescence viability; inhibition, % at 10 µM; hit rate 9% among 200,000; AID 1063; in the data active means inhibition above about 50%;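 further: promastigotes grown with compound for 44 hours at 28 °C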
# Arbovirus anti: antivirals against arbovirus infection | arbovirus infection cell-based antiviral screen | inhibition, % at 10 µM | hit rate 0.37% among 200,000 | AID 1251; in the data active means inhibition above about 30%
# WT yeast gro inh: growth inhibition of WT yeast, mitochondrial fusion screen. mitochondrial fusion phenotypic screen, WT strain. inhibition, % at 10 µM. hit rate 2.1% among 190,000; in the data active means inhibition above about 58%; tested in S. cerevisiae
# Numbers stand for hits; n = inactive; x = not tested or not shown. Hits are enriched below; roughly 12% of the tested compounds scored in any of these assays.
SMILES,CHOP inh,Lmaj promast,Arbovirus anti,WT yeast gro inh
COC(=O)c1cccc(Oc2cccc(C(F)(F)F)c2)n1,n,n,n,n
CCc1nc(SCc2ccc(F)cc2)[nH]c(=O)c1C#N,n,n,40,n
C/C(=N\NC(=S)Nc1cc(S(=O)(=O)N2CCOCC2)ccc1Cl)c1ccccc1F,n,71,n,n
Cc1ccc(C(=O)C2CCOC(C)(C)C2)cc1 (centres undefined),n,n,n,n
C=CCc1c(OC)ccc2ccc(=O)oc12,n,n,n,n
O=C(NCc1cccnc1)C(=O)N/N=C/c1ccccc1[N+](=O)[O-],n,n,n,n
COc1ccc(OC)c(C(c2nnnn2C2CCCC2)N2CCN(c3ccccc3F)CC2)c1 (centres undefined),n,99,n,n
O=C1CCCC/C1=C/Nc1cccc(C(F)(F)F)c1,n,n,n,n
Cc1[nH]c(=O)[nH]c(=O)c1/C=C/C(=O)OCC(C)C,n,n,n,n
CCNC(=O)/C(C#N)=C/c1c(N(Cc2ccccc2)Cc2ccccc2)nc2ccccn2c1=O,n,56,n,n
COc1cc(Nc2nnc(C)s2)c(Cl)cc1Cl,n,n,n,n
COc1ccc(-c2nn(-c3ccccc3)cc2/C=C/C(=O)N2CCN(c3ccccn3)CC2)cc1,n,n,n,n
CC(=O)c1ccc(S(=O)(=O)N2CCC(NC(=O)Nc3cccc(F)c3)CC2)cc1,n,n,n,n
O=C(NCCCn1ccnc1)c1sc2cccc(F)c2c1Cl,n,78,n,n
Nc1cccn2c(-c3ccc(Cl)cc3)cnc12,n,72.8,n,n
CC(=O)N1N=C(c2ccccc2O)OC1(C)CC(=O)Nc1ccccc1 (centres undefined),n,60,n,n
O=S(=O)(c1ccccc1)n1ccc2cccnc21,n,n,n,n
Cc1ccc(N2CN(CCc3ccccc3)CNC2=S)cc1,n,x,x,x
Cn1c(NNC(=O)C2CCCCC2)cc(=O)n(C)c1=O,n,n,n,n
O=C(CCNC(=O)c1ccccc1Cl)Nc1nc(-c2ccc(F)cc2)cs1,n,n,n,n
C=CCn1c(SCC(=O)NC2CC2)nc2sc(CC)cc2c1=O,n,58,n,n
COc1ccc(CCNC(=O)c2cc(-c3ccc(C)c(C)c3O)n[nH]2)cc1OC,n,93,n,n
COc1cccc2[nH]c3c(N4CCC(C(N)=O)CC4)ncnc3c12,n,n,n,n
CC(C)NC(=O)c1ccccc1NC(=O)CCc1ccccc1,n,n,n,n
CCn1nnnc1NCc1c(OC)ccc2ccccc12,n,n,n,n
SMILES,CHOP inh,Lmaj promast,Arbovirus anti,WT yeast gro inh
O=C1CNC(=S)N1c1nc2ccccc2s1,n,x,x,x
CCOC(=O)c1ccc(NC(=O)Cn2nnc(-c3ccccc3F)n2)cc1,n,61,n,n
COc1cnc(-c2ccccn2)nc1Oc1ccccc1Cl,n,n,n,61
O=C(O)c1cccc(NCc2cccnc2)c1,n,n,n,n
COc1ccccc1NS(=O)(=O)c1cc(NC(=O)c2sccc2C)ccc1N1CCCC1,n,64,n,n
C=CCNC(=O)NC(=O)COC(=O)[C@H](C)NS(=O)(=O)c1c(C)c(C)cc(C)c1C,n,x,x,x
N#Cc1ccccc1NC(=O)C1CC(=O)N(c2ccc3c4c(cccc24)CC3)C1 (centres undefined),n,57,n,n
COc1ccc(O)c(/C=N/NC(=S)Nc2cccc(S(=O)(=O)N(C)C)c2)c1,n,99,n,n
COc1ccc(-c2noc(Cc3ccccc3OC)n2)cc1,92,n,n,n
CC12CCC(c3nnc(SCc4ccc(Cl)cc4)nc31)C2(C)C (centres undefined),74.5,n,n,n
CCOc1ccc(-n2c(N)c(-c3nc4ccccc4n3C)c3nc4ccccc4nc32)cc1,92.8,n,n,n
O=C(NNC1=Nc2cc([N+](=O)[O-])ccc2OC1)c1ccccc1Cl,n,x,x,x
O=C(CSc1nc2[nH]ncc2c(=O)n1-c1ccc(Cl)c(Cl)c1)NCc1ccccc1Cl,n,77.5,n,n
